From PubChem BioAssay
Several values for one entry are separate records, joined by “and”; a condition that tells them apart may be missing. Identical values can stand only once. Records with an inconclusive call do not appear. Activity calls are given as the source filed them. Unless noted, no rule for the calls is given here.

Tests used:
[1] = Cy5 fluorescence interference with SSB-bound oligo, artefact control for HCV NS3 helicase inhibitor project, biochemical, NIH Clinical Collection, E. coli SSB (AID 743268)
[2] = system: Hepatitis C virus NS3 helicase; assay: HCV NS3 helicase inhibitors, primary screen, biochemical, fluorescence polarization, NIH Clinical Collection (AID 743270); conditions: NS3 helicase binding to Cy5-dT15 DNA, stronger effect = higher value, concentration not given here
[3] = molecular target: Single-stranded DNA-binding protein (Escherichia coli (strain K12)) (UniProt P0AGE0); assay: E. coli SSB displacement from DNA, counter-screen for HCV NS3 helicase inhibitor project, biochemical, fluorescence polarization, NIH Clinical Collection (AID 743271; in the data active = inhibition above about 28%); conditions: stronger effect = higher value, concentration not given here
[4] = fluorescence interference in NS3h assay format, artefact control for HCV NS3 helicase inhibitor project, biochemical, NIH Clinical Collection (AID 743272); conditions: fluorescence interference counterscreen, stronger effect = lower value;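 also: HCV NS3 helicase with a Cy5 labelled single stranded DNA probe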
[5] = growth inhibition of DIPG glioma cells, dose response, cell-based, SU-DIPG-XVII, MIPE5.0, CellTiter-Glo, qHTS (AID 1347060; cut-off not given, nearly all actives have AC50 up to about 26 µM;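 as to AC50: cells exposed to compound for 48 hours before viability readout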); conditions: SU-DIPG-XVII viability, CellTiter-Glo ATP luminescence
[6] = growth inhibition of DIPG glioma cells, dose response, cell-based, SU-DIPG-XIII, MIPE4.0, CellTiter-Glo, qHTS (AID 1347061; cut-off not given, nearly all actives have AC50 up to about 37 µM;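 also: cells exposed to compound for 48 hours before readout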); conditions: SU-DIPG-XIII viability, CellTiter-Glo ATP luminescence
[7] = growth inhibition of DIPG glioma cells, dose response, cell-based, SU-DIPG-IV, MIPE4.0, CellTiter-Glo, qHTS (AID 1347063; cut-off not given, nearly all actives have AC50 up to about 30 µM;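 also: compound exposure lasted 48 hours before the viability readout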); conditions: SU-DIPG-IV viability, CellTiter-Glo ATP luminescence
[8] = viability loss in pontine glioma line – cell-based, SU-DIPG-XXV, MIPE5.0, CellTiter-Glo, qHTS, dose response (AID 1347065; cut-off not given, nearly all actives have AC50 up to about 26 µM;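 also: cells exposed to compound for 48 hours before ATP readout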); conditions: CellTiter-Glo ATP luminescence
[9] = SU-DIPG-VI glioma cell viability, MIPE4.0 library, CellTiter-Glo luminescence, qHTS (AID 1347066; cut-off not given, nearly all actives have AC50 up to about 30 µM;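 also: cells exposed to compound for 48 hours before readout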); conditions: CellTiter-Glo ATP luminescence
[10] = JHH-DIPG-1 glioma cell viability, MIPE5.0 library, CellTiter-Glo luminescence, qHTS (AID 1347067; cut-off not given, nearly all actives have AC50 up to about 26 µM;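 also: cells exposed to compound for 48 hours before readout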); conditions: JHH-DIPG-1 glioma viability, CellTiter-Glo ATP luminescence
[11] = SU-DIPG-XXV glioma cell viability, MIPE5.0 library, qHTS (AID 1347068; cut-off not given, nearly all actives have IC50 up to about 30 µM;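 as to IC50: cells exposed to compound for 48 hours before viability readout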)
F380Y/beta4 = assay: modulators of BK channel variants, profiling panel, selectivity assay, cell-based, U2OS BacMam, thallium flux, beta subunits (AID 1259406;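 active = thallium flux through the channel raised or lowered by more than 3 SD from vehicle-only wells, actives on both sides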;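 also: initial slope of Thallos dye fluorescence rise after thallium is added; log ratio against the mean of 0.3% DMSO vehicle wells on the same plate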); conditions: at 30 µM
[12] = molecular target: Calcium-activated potassium channel subunit alpha-1 (Homo sapiens) + Leucine-rich repeat-containing protein 26 (Homo sapiens) (UniProt Q12791+Q2I0M4); assay: as above; conditions: F380Y/Slo1WT/gamma1, at 30 µM
R275C/beta4 = assay: as above; conditions: at 30 µM
[13] = system: Aerobactin synthetase IucA (Klebsiella pneumoniae); assay: IucA aerobactin synthetase inhibitors, biochemical, Tocris library, absorbance (AID 1345561); conditions: purified IucA enzyme assay, absorbance (OD) read-out; stronger effect = lower value;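 tested at 8 µM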;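 also: 100% = enzyme without compound and 0% = no enzyme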
[14] = growth inhibition of DIPG glioma cells, dose response, cell-based, JHH-DIPG-1, MIPE4.0, CellTiter-Glo, qHTS (AID 1347062; cut-off not given, nearly all actives have AC50 up to about 27 µM;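 as to AC50: cells exposed to compound for two days before readout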); conditions: JHH-DIPG-1 viability, CellTiter-Glo ATP luminescence
[15] = LFS_MB_P medulloblastoma growth inhibition, cell-based, chromothripsis tumors, cisplatin or BGB combos (AID 1671449; in the data active = inhibition above about 80%;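 also: cells exposed for 96 hours; 0% = vehicle DMSO and 100% = killing by high DMSO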); conditions: LFS_MB_P medulloblastoma cells
[16] = HDN33 neuroblastoma growth inhibition, cell-based, chromothripsis tumors, cisplatin or BGB combos (AID 1671450; in the data active = inhibition above about 80%;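 also: cells exposed to compound for four days; 0% = vehicle DMSO and 100% = cell killing by high DMSO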); conditions: HDN33 neuroblastoma cells, stronger effect = higher value
[17] = ICB984 medulloblastoma cell growth inhibition, synergistic combos for chromothripsis tumors, cisplatin or BGB combos (AID 1671451); conditions: ICB984 medulloblastoma cells, drug combinations, stronger effect = higher value;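 also: cells exposed for 96 hours before readout; 0% = vehicle DMSO and 100% = killing by high DMSO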
[18] = HTB85 osteosarcoma cell growth inhibition, synergistic combos for chromothripsis tumors, BGB or cisplatin IC20 combos (AID 1671453; in the data active = inhibition above about 80%;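 also: cells exposed for 96 hours before readout; 0% = vehicle DMSO and 100% = high DMSO killing control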); conditions: HTB85 osteosarcoma cells, drug combinations, stronger effect = higher value

Calcium-activated potassium channel subunit alpha-1 (Homo sapiens) + Leucine-rich repeat-containing protein 26 (Homo sapiens), sequence (Q2I0M4 whole entry, looked up, one chain of several): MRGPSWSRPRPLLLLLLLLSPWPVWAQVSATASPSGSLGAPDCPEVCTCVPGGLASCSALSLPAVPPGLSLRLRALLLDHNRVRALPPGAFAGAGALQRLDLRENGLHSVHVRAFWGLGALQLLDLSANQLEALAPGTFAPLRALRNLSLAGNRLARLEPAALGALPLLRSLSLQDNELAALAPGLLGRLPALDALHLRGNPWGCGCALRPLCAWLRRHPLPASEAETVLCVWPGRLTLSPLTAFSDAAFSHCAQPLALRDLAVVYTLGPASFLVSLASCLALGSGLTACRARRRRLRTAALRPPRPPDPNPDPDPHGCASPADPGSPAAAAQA

CCC1(c2ccc(N)cc2)CCC(=O)NC1=O (stereo not drawn)
fluorescence ratio [1]: 1.03 (inactive)
inhibition [2]: -2.27% (inactive)
inhibition [3]: -2% (inactive)
fluorescence ratio [4]: 1.04 (inactive)
outcome [5]: inactive
outcome [6]: inactive
outcome [7]: inactive
outcome [8]: inactive
outcome [9]: inactive
outcome [10]: inactive
outcome [11]: inactive
log fold change Tl+ flux (F380Y/beta4): -0.00944 (inactive)
log fold change Tl+ flux [12]: -0.0199 (inactive)
log fold change Tl+ flux (R275C/beta4): 0.0132 (inactive)

NCC(O)c1ccc(O)cc1 (stereo not drawn)
remaining activity [13]: 96.2% (inactive)

COc1ccc(C(CN(C)C)C2(O)CCCCC2)cc1 (stereo not drawn)
fluorescence ratio [1]: 1.07 (inactive)
inhibition [2]: -2.77% (inactive)
inhibition [3]: 1.44% (inactive)
fluorescence ratio [4]: 0.93 (inactive)
outcome [6]: inactive
outcome [14]: inactive
outcome [7]: inactive
outcome [9]: inactive
log fold change Tl+ flux (F380Y/beta4): 0.00869 (inactive)
log fold change Tl+ flux [12]: -0.00535 (inactive)
log fold change Tl+ flux (R275C/beta4): 0.0192 (inactive)

CN(C)[C@@H]1C(=O)C(C(N)=O)=C(O)[C@@]2(O)C(=O)C3=C(O)c4c(O)cccc4[C@@](C)(O)[C@H]3[C@H](O)[C@@H]12
fluorescence ratio [1]: 1.03 (inactive)
inhibition [2]: -4.09% (inactive)
inhibition [3]: 4.86% (inactive)
fluorescence ratio [4]: 0.85 (inactive)
outcome [5]: inactive
outcome [6]: inactive
outcome [14]: inactive
outcome [7]: inactive
outcome [9]: inactive
outcome [10]: inactive
outcome [11]: inactive
log fold change Tl+ flux (F380Y/beta4): -0.0391 (inactive)
log fold change Tl+ flux [12]: 0.0226 (inactive)
log fold change Tl+ flux (R275C/beta4): 0.0299 (inactive)

N[C@@H](Cc1ccc(N(CCCl)CCCl)cc1)C(=O)O
AC50 [5]: 4.17 µM (active)
AC50 [14]: 23.5 µM (active)
AC50 [7]: 13.2 µM (active)
IC50 [11]: 29.5 µM (active)

O=C(O)CCCc1ccc(N(CCCl)CCCl)cc1
fluorescence ratio [1]: 1.06 (inactive)
inhibition [2]: -5% (inactive)
inhibition [3]: -4.29% (inactive)
fluorescence ratio [4]: 1.01 (inactive)
AC50 [5]: 0.934 µM (active)
outcome [6]: inactive
outcome [7]: inactive
outcome [9]: inactive
AC50 [10]: 16.6 µM (active)
outcome [11]: inactive
inhibition ([15]; at 0.5 µM, stronger effect = higher value): -42.9% (inactive)
inhibition ([15]; measured here: combination with BGB IC20, at 0.005 µM): -28.5%
inhibition ([15]; measured here: combination with BGB IC40, at 0.005 µM): -27.3%
inhibition ([15]; measured here: combination with BGB IC40, at 0.05 µM): -24.4%
inhibition ([15]; measured here: combination with cisplatin, at 0.5 µM, stronger effect = higher value): -49.6%
inhibition ([15]; measured here: combination with cisplatin, at 5 µM, stronger effect = higher value): -22.6%
inhibition ([16]; BGB combo, at 5 µM): -4.28%
inhibition ([16]; at 0.5 µM): -4.71% (inactive)
inhibition ([16]; cisplatin combo, at 5 µM): -10.3%
inhibition ([16]; measured here: with BGB IC20 combination, at 0.5 µM): -8.37%
inhibition ([16]; measured here: with cisplatin IC20 combination, at 0.5 µM): 15.9%
inhibition ([16]; single agent, at 5 µM): -10.9%
inhibition ([17]; BGB IC20 combo, at 0.005 µM): -3.85%
inhibition ([17]; BGB IC40 combo, at 0.005 µM): -23.1%
inhibition ([17]; BGB IC40 combo, at 0.05 µM): -2.9%
inhibition ([17]; at 0.5 µM): -29% (inactive)
inhibition ([17]; cisplatin combo, at 0.05 µM): -2.9%
inhibition ([17]; cisplatin combo, at 0.5 µM): -34.6%
inhibition ([17]; cisplatin combo, at 5 µM): -18.5%
inhibition ([17]; measured here: 5 uM single agent, at 5 µM): -8.66%
inhibition ([18]; at 0.5 µM): -18.7% (inactive)
inhibition ([18]; measured here: with BGB IC20, at 0.5 µM): -46.7%
inhibition ([18]; measured here: with BGB IC20, at 5 µM): -21.9%
inhibition ([18]; measured here: with cisplatin IC20, at 0.5 µM): -11%
inhibition ([18]; measured here: with cisplatin IC20, at 5 µM): -8.05%
inhibition ([18]; single agent, at 5 µM): -6.46%
log fold change Tl+ flux (F380Y/beta4): -0.0475 (inactive)
log fold change Tl+ flux [12]: -0.00393 (inactive)
log fold change Tl+ flux (R275C/beta4): -0.00696 (inactive)

O=c1[nH]c2ccccc2n1C1CCN(CCCC(c2ccc(F)cc2)c2ccc(F)cc2)CC1
remaining activity [13]: 106% (inactive)

O=c1[nH]c2ccccc2n1CCCN1CCC(n2c(=O)[nH]c3cc(Cl)ccc32)CC1
remaining activity [13]: 103% (inactive)
outcome [5]: inactive
outcome [6]: inactive
outcome [14]: inactive
outcome [9]: inactive
outcome [11]: inactive

CC(C)N(CCC(C(N)=O)(c1ccccc1)c1ccccn1)C(C)C (stereo not drawn)
fluorescence ratio [1]: 0.1 (active)
inhibition [2]: -3.18% (inactive)
inhibition [3]: -3.53% (inactive)
fluorescence ratio [4]: 1.04 (inactive)
log fold change Tl+ flux (F380Y/beta4): 0.017 (inactive)
log fold change Tl+ flux [12]: 0.0168 (inactive)
log fold change Tl+ flux (R275C/beta4): -0.0304 (inactive)

Clc1ccc(COC(Cn2ccnc2)c2ccc(Cl)cc2Cl)cc1 (stereo not drawn)
fluorescence ratio [1]: 1.02 (inactive)
inhibition [2]: 3.18% (inactive)
inhibition [3]: 4.1% (inactive)
fluorescence ratio [4]: 0.94 (inactive)
log fold change Tl+ flux (F380Y/beta4): -0.321 (active)
log fold change Tl+ flux (R275C/beta4): 0.279 (active)

CCC1(C2=NCCN2)Cc2ccccc2O1 (stereo not drawn)
remaining activity [13]: 98.6% (inactive)

CC(NC(C)(C)C)C(=O)c1cccc(Cl)c1 (stereo not drawn)
fluorescence ratio [1]: 1.04 (inactive) and 1.06 (inactive)
inhibition [2]: -3.56% (inactive) and 3.56% (inactive)
inhibition [3]: -3.18% (inactive) and 3.75% (inactive)
fluorescence ratio [4]: 1 (inactive)
outcome [5]: inactive
outcome [6]: inactive
outcome [14]: inactive
outcome [7]: inactive
outcome [9]: inactive
outcome [10]: inactive
outcome [11]: inactive
log fold change Tl+ flux (F380Y/beta4): -0.0339 (inactive) and 0.00749 (inactive)
log fold change Tl+ flux [12]: -0.0374 (inactive) and -0.0597 (inactive)
log fold change Tl+ flux (R275C/beta4): -0.00901 (inactive) and 0.0176 (inactive)
